Experimental data taken from PubChem BioAssay AID1117267 (The Scripps Research Institute Molecular Screening Center, 2014).
Among all 92,000 compounds or so, about 1,200 (1.3%) were called active. What follows is part of a selection rich in actives, with near analogues and random picks from the rest. Values without a mark were called inactive.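 The calls were made as follows: active = activation above the mean of all tested compounds plus 3 SD (cut at about 9.5% in these data); inactive = the rest.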

Experiment: compounds raising TTR promoter-driven luciferase – cell-based, luminescence, SH-SY5Y, TTR promoter Gaussia luciferase, primary screen (AID 1117267);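 also: cells exposed to compounds for one day before reading; 0% = median of all test compound wells on the plate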
Settings: at 16.7 µM, stronger effect = higher value, 100% = recombinant luciferase protein wells

SMILES	activation
CCC(C)C(=O)Nc1cc([N+](=O)[O-])ccc1Cl (stereo not given)	0.38%
NC(=O)c1oc2ccccc2c1NC(=O)CS(=O)(=O)c1ccccc1	-0.61%
Clc1ccc(Nc2ncnc3c2nnn3Cc2ccccc2)cc1	-0.95%
CC1=C(C(=O)N2CCOCC2)CC(CC(=O)NCc2cccc3ccccc23)C(=O)N1CCC1=CCCCC1 (stereo not given)	3.82%
COc1cccc2cc(/C(C)=N/NC(=O)c3ccco3)oc12	1.86%
Cc1noc(C)c1S(=O)(=O)NCCc1ccc(S(N)(=O)=O)cc1	13.7% (active)
CCCNC(=O)c1onc(CSc2ccc(F)cc2)c1C(=O)NC(C)C	-2.47%
COC(=O)C1CCN(C(=O)c2ccc3oc(Cc4ccc(Cl)cc4)nc3c2)CC1	-1.37%
C(=N\n1cnnc1)/c1cccnc1	9.82% (active)
Cc1ccc(NC(=O)CN(C)C(=O)COC(=O)c2nccnc2N)cc1	-0.56%
O=S(=O)(Nc1ccccn1)c1cccc(S(=O)(=O)c2ccc(Cl)cc2)c1	1.15%
CCC(O)C1CCN(Cc2cn(-c3ccc(OC)cc3)nc2-c2cccc(F)c2)CC1 (stereo not given)	2.63%
Cc1cc(C)c(C#N)c(N2CCC(C(N)=O)CC2)n1	14.3% (active)
COc1cc2c(cc1CNC[C@H]1O[C@@H](n3cnc(C(N)=O)n3)[C@H](O)[C@@H]1O)OCO2	1.81%
COc1ccc(CN2CN(C3CCCC3)CSC2=S)cc1	-1.82%
COc1ccc(C(=O)C(C)OC(=O)c2cccc(S(=O)(=O)Nc3c(C)n(C)n(-c4ccccc4)c3=O)c2)cc1 (stereo not given)	0.13%
O=C(NNS(=O)(=O)c1ccccc1)c1cnn(-c2ccc(Cl)cc2)c1C(F)(F)F	-0.1%
CCOC(=O)c1c(-c2ccccc2)oc2ccc(OCC(=O)NN)cc12	3.27%
CCCCCc1ccc(-c2ccc(OCC)cc2)nc1	1.61%
COCCNC(=O)C1CCN(C(=O)C2CC(=O)N(c3ccc(C)cc3)C2)CC1 (stereo not given)	3.12%
O=C1CN(C(=O)COC(=O)/C=C/c2ccc(F)cc2)c2ccccc2N1	0.24%
O=C1CC(Sc2ncn[nH]2)C(=O)N1c1ccccc1 (stereo not given)	-1.83%

SMILES	activation
COc1ccc(Cn2cc(COC(=O)N(C)Cc3ccccc3)nn2)cc1	0.33%
N#CCc1c[nH]c2ccc([N+](=O)[O-])cc12	1.86%
CN(CCc1ccccc1)C(=O)c1cccc(NC(=O)Cc2cccc(NC(=O)C3CCCN(C(=O)CCc4ccccc4)C3)c2)c1 (stereo not given)	-4.56%
COc1cccc(OC)c1C(=O)OCC(=O)/C(C#N)=C(\C)N	-0.74%
Cc1cccc(C)c1NC(=O)CN1CCN(c2ccc(F)cc2)CC1	1.02%
COc1c(C)cc(C(O)c2ncc(-c3cccc(C(F)(F)F)c3)[nH]2)cc1C (stereo not given)	-1.28%
C=CCN1C(=O)C2(OCCCO2)c2cccc(Cl)c21	0.94%
COc1cc(N2C(=O)CC3(CCCC3)CC2=O)cc(OC)c1OC	11.7% (active)
CCC(=O)c1c(CC)c2n3c1=CC[C@H]3CC(Br)C=2 (stereo not given in full)	-0.76%
N#Cc1ccc(CSc2nnc(-c3ccccn3)n2-c2ccc(Cl)cc2)cc1	28% (active)
Cc1cc(C(=O)CSc2nc(N)cc(=O)[nH]2)c(C)n1Cc1ccco1	0.58%
CCc1nn(CCCC(=O)Nc2ccc(C)c(C)c2)c(=O)c2cc3occc3n12	-0.44%
O=C(Cn1cnc2ccccc21)Nc1ccccc1-c1ccccc1	-1.54%
COc1ccc(-c2cc3ccc(OCc4nn[nH]n4)cc3oc2=O)cc1	0.67%
Cn1nc(-c2ccccc2)c2cc([N+](=O)[O-])ccc21	2.37%
CC(=O)Oc1ccccc1C1=NN(C(C)=O)C(c2ccccc2)C1 (stereo not given)	1.26%
CCC(C(=O)NCc1ccccc1)n1c(Cc2cc(F)cc(F)c2)nc2ccccc21 (stereo not given)	-1.34%
Cc1ccc2c(c1)N(CC(=O)N1CCCc3ccccc31)C(=O)C(C)O2 (stereo not given)	-0.78%
CC1CCN(CCC(=O)Nc2ccccc2)CC1	0.42%
Cc1nc2nc(C)c(CCC(=O)N3CCN(c4ccccc4)CC3)c(C)n2n1	25.8% (active)
COc1ccccc1CC(=O)Nc1ccc(S(=O)(=O)N2CCCC2)cc1	1%
COc1ccc(Cn2ccc3ccc(-c4ccc5ccn(Cc6ccccc6C)c5c4)cc32)cc1	2.53%

SMILES	activation
COc1ccc(CNc2nccs2)cc1	-0.05%
CC(C)Cn1c(N)c(C(=O)COC(=O)C2CCCN2C(=O)c2cccs2)c(=O)n(C)c1=O (stereo not given)	-0.78%
COc1cccc(/C=C2\SC(=N)N(c3ccc(F)cc3)C2=O)c1	3.96%
Cc1ccc(-n2c(SCC(=O)Nc3ccc4c(c3)OCO4)nnc2-c2ccccn2)cc1	-2.71%
COc1ccc(NC(=O)CCC(=O)N2CCN(S(=O)(=O)c3ccc(C)cc3)CC2)c(OC)c1	2.84%
FC(F)(F)c1cc(-c2ccco2)nc(N2CCOCC2)n1	2.59%
CCOC(=O)Cc1csc(NC(=O)COc2ccc3c(C)cc(=O)oc3c2)n1	-0.4%
CC(=O)Nc1ccc(C(=O)Nc2nc(-c3cc(C)n(Cc4ccccc4)c3C)cs2)cc1	-0.51%
CCN(CC)S(=O)(=O)c1ccc(C(=O)N2CCN(C3=NS(=O)(=O)c4ccccc43)CC2)cc1	-0.96%
COc1cc(C(=O)NNC(=O)CN2C(=O)NC3(CCCC3)C2=O)cc(OC)c1OC	-1.23%
Cc1nc(-c2ccc(Cl)cc2)sc1C(=O)NN	35.4% (active)
CC(=O)C[C@@H]1OC[C@H](C)N1S(=O)(=O)c1ccc(C)cc1	1.64%
COC(=O)[C@@]12C[C@@H](CC(=O)N3CCCCC3)C(=O)N(Cc3ccc4c(c3)OCO4)C1=CCC(C)(C)C2	-2.52%
OC(c1ccccc1)(c1ccccc1)C1CCN(CCCOc2ccccc2)CC1	-2.2%
COc1ccc(NS(=O)(=O)c2ccc(C(=O)Nc3c(C)n(C)n(-c4ccccc4)c3=O)cc2)cc1	-1.99%
O=C(NCCCNC(=O)c1ccccc1Cl)c1cnccn1	17.1% (active)
CCOc1ccc(N=C2NC(=O)S/C2=C\c2ccc(O)cc2)cc1	11.2% (active)
CC(C)(C)OC(=O)N/N=C/c1cn(-c2ccccc2)nc1-c1cccnc1	-1.28%
CCC(C)NCCOCCOc1ccc(Br)cc1C (stereo not given)	4.02%
CSCCC(c1nnnn1Cc1ccccc1)N1CCN(C/C=C/c2ccccc2)CC1 (stereo not given)	-2.08%
COC[C@@H]1CCCN1c1ccc2c(c1)O[C@H](C)CCN(C1CC1)S2(=O)=O	1.42%
Nc1nc(SCC(=O)Nc2ccc(Cl)cc2C(F)(F)F)n[nH]1	0.01%

SMILES	activation
COc1cc(NC(=S)N2CCCC(C)C2)cc(OC)c1OC (stereo not given)	4.11%
CCOC(=O)c1c(NC(=S)Nc2ccccc2C)sc2c1CCC2	1.24%
O=C(c1cccc(S(=O)(=O)N2CCCCCC2)c1)N1CCN(Cc2ccccc2)CC1	-0.07%
O=C(NC(=O)c1ccccc1N1CCCCC1)Nc1ccc(Br)cc1	22.9% (active)
COc1ccccc1N1CCN(Cc2nnnn2CCc2ccccc2)CC1	-0.88%
O=C(COc1ccc(Cl)cc1Cl)NCCCNC(=O)c1cnccn1	1.09%
Cn1c(=O)c2cc(S(=O)(=O)NCCC(=O)Nc3ccc(F)cc3F)ccc2n(C)c1=O	0.89%
CCOC(=O)[C@H]1[C@H]2COc3ccc(OC)cc3[C@@H]2N2C(=O)c3ccc(F)cc3NC(=O)[C@@]12C	1.68%
COc1ccccc1N1CCN(c2nc(C)cc(=O)[nH]2)CC1	-0.14%
CC(NC(=O)C(C)(C)C)C(c1cccs1)N1CCN(Cc2ccccc2)CC1 (stereo not given)	-0.04%
Cc1ccccc1Nc1c([N+](=O)[O-])ccc2nonc12	-2.33%
O=C(O)CSc1nccc2ccccc12	-2.92%
O=C(CN1CCCCC1)Nc1ccccc1C(=O)NC1CC1	2.49%
O=C(CCC1CCN(C(=O)c2cccc(Cl)c2F)CC1)Nc1ccccc1	-1.31%
CCOC(=O)c1cc(C(=O)Nc2ccc(S(=O)(=O)Nc3ccc(OC)cc3)cc2)nn1C	-1.23%
Cc1ccn(CC(=O)N2N=C(C(F)F)CC2(O)C(F)F)n1 (stereo not given)	-1.11%
COc1ccc(N2c3ccccc3CN(Cc3ccccc3)[C@@H](C)[C@H]2Cc2ccc(-c3ccccc3)cc2)cc1	-1.66%
CCCOC1CCCN(Cc2cn(C)nc2-c2ccccc2F)C1 (stereo not given)	0.85%
CCN(CC)CCCN=C(N)N	-0.95%
CCOC(=O)c1c(C)c(C(=O)NCCc2ccc(S(N)(=O)=O)cc2)c(C)n1CC	-1.43%
CCc1ccccc1NC(=O)Cc1cn(C)c2ccccc12	4%
CCOc1ccc(NC(=O)COc2ccc(S(=O)(=O)N3CCCC3)cc2)cc1	11.4% (active)

SMILES	activation
CC(=O)c1c(C)[nH]c(C(=O)COc2ccc3c(C)cc(=O)oc3c2)c1C	11.5% (active)
Cc1cccc(NC(=O)Nc2nnc(-c3ccccc3)o2)c1	-2.14%
CC(C)(C)C1CCC(OC(=O)CCC(=O)Nc2ccccc2)CC1 (stereo not given)	20.6% (active)
COc1ccc(S(=O)(=O)Nc2ccc(S(=O)(=O)N3CCCCC3)cc2)cc1OC	-1.7%
CCOc1ccc(CCN2C(=O)C(=O)N([C@@H](Cc3ccc(O)cc3)CN3CCC[C@H]3CN3C(=O)C(=O)NC[C@@H]3CC(C)C)C[C@@H]2Cc2ccccc2)cc1	2.35%
O=C1CC(N2CCN(c3ccc(F)cc3)CC2)C(=O)N1c1ccccc1 (stereo not given)	0.86%
Cc1ccsc1C(=O)OCC(=O)NCCc1ccccc1	2.82%
O=c1[nH]cccc1-c1nc2ccccc2n1Cc1ccc(Cl)cc1	1.33%
CCOC(=O)c1c(NC(=O)c2ccc(Br)o2)sc2c1CCCC2	12.3% (active)
N=c1ccn(CC(=O)NC(N)=O)c2ccccc12	10.4% (active)
Cc1ccc(NC(=O)CN(C)Cc2ccc(F)cc2)c([N+](=O)[O-])c1	2.25%
N#Cc1ccc(CSc2nnc3ccccn23)cc1	-0.39%
Cc1nc2c(-c3ccc(F)cc3)c(C)nn2c(C)c1CCC(=O)N1CCN(c2ccccn2)CC1	1.67%
COc1cccc(-c2cnc(C(O)c3ccccc3OC)[nH]2)c1 (stereo not given)	9.73% (active)
CC(C(=O)N(C)CC(=O)Nc1ccccc1C(F)(F)F)N1C(=O)c2ccccc2C1=O (stereo not given)	2.02%
C=C(C)CNC(=S)N/N=C/c1ccccc1OCC(=O)O	8.68%
CCCCN(C)CCNC(=O)C1CCCN(S(=O)(=O)c2cccc3nsnc23)C1 (stereo not given)	14.2% (active)
Cc1c(NC(=O)C(=O)N/N=C/c2cccs2)c(=O)n(-c2ccccc2)n1C	-1.22%
COc1ccc(C2c3ccc(O)cc3Oc3ncn(CCCO)c(=N)c32)cc1OC (stereo not given)	9.86% (active)
CCOC(=O)c1c(-c2ccccc2)oc2ccc(OCC(N)=O)cc12	10% (active)
COc1ccccc1N1CCN(Cc2cc(OC)c3c(c2)OCO3)CC1	16.9% (active)
CCCCOCCCNC(=O)C[C@H]1C[C@@]2(C(=O)OC)C(=C[C@H](C(C)(C)C)O[C@@H]2C)N(CCc2ccc(OC)c(OC)c2)C1=O	14.6% (active)
